Sampled rows, rich in hits. Any-hit rate of the full collection: about 3.3%.
FH mod: Identification of activators of human fumarate hydratase by quantitative high-throughput screening. Fumarate hydratase, mitochondrial (Homo sapiens), P07954. FH coupled MDH/diaphorase resazurin fluorescence, 15 min. Potency, µM (top dose mostly 79.9 µM), for the others: at the highest dose activity change, negative = inhibition, actives largely listed as inhibitors. 54,000 tested, 0.22% active. AID 1347055, 2019; further: on the % scale 0 is the no-effect control and ±100 the full control effect; the screen sought activators but most active calls are inhibition curves; nearly all actives have a fitted effect of over 45% in size
Target sequence (P07954 whole entry, looked up): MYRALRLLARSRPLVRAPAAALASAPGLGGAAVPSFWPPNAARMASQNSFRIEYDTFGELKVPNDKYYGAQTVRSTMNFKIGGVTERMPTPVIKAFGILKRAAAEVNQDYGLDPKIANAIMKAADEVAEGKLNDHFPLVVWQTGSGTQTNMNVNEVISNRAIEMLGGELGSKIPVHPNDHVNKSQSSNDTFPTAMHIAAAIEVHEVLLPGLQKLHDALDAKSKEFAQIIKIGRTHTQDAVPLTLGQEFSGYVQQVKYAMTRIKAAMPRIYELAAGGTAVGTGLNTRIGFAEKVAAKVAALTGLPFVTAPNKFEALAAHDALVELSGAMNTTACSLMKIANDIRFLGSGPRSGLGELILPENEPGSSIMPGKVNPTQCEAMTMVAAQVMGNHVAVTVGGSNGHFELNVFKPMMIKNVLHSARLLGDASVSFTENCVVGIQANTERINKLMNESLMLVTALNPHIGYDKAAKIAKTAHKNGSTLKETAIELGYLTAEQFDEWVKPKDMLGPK
pS6 MEF inh: mTORC1 pathway inhibition measured by phospho-rpS6; Tsc2-/- p53-/- MEF, phospho-rpS6 immunofluorescence/PI, 24 h; Potency, µM (titrated, usually from 38.3 µM), inactives show top-dose activity change, negative = inhibition, usual class: inhibitors; AID 493208; 44,000 tested, 0.78% active;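 further: plate controls were DMSO for no effect and rapamycin for full effect; nearly all actives have a fitted effect of over 50% in size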
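Cell-based qHTS: Tsc2-/- p53-/- MEF, 24 h cpd, 37 °C; fix/perm, anti-phospho-S6 Alexa-488 + PI; Acumen 488 nm scan; pS6/PI ratio, % positive cells; rapamycin 7.5 nM = inhibition ref; PI count = viability.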
HTT-AS act: activates huntingtin-antisense promoter activity. Potency, µM (titrated, usually from 57.5 µM), for inactives: top-dose activity change, positive = activation, most hits filed as activators. HEK293 HTT-AS promoter firefly luciferase reporter, 24 h; response scale: percent change from vehicle, -100% = no light. 48,000 tested, 0.24% active; further: nearly all actives have a fitted effect of over 55% in size
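Luminescence was read after Dual-Glo reagent and a 10 min room-temperature incubation. Values were normalized to vehicle (0% activity) and zero RLU (-100% activity). Reporter HEK293 cells had been exposed to compounds (up to 57.5 uM final) for 24 h.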
HTT prom inh: inhibits huntingtin promoter activity. 48,000 tested, 0.93% active. AID 1508623. Potency, µM (titrated, usually from 57.5 µM), inactives show at the highest dose activity change, negative = inhibition, most hits filed as inhibitors. HEK293 HTT promoter firefly luciferase reporter, 24 h; further: nearly all actives have a fitted effect of over 50% in size
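Quantitative HTS used concentration series of up to 57.5 uM final on HEK293 luciferase reporter cells, 24 h at 37 degrees C. Readout was Dual-Glo firefly luminescence.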
S16 viability: S16 Schwann cell cytotoxicity; 43,000 tested, 0.48% active; Potency, µM (top dose mostly 57.5 µM), inactives show at the top dose activity change, negative = cytotoxicity, actives largely listed as cytotoxic; S16 Pmp22-F2sN Schwann cells viability, CellTiter-Glo, 24 h; further: on the % scale 0 is the no-effect control and ±100 the full control effect; nearly all actives have a fitted effect of over 65% in size
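Luminescence from CellTiter-Glo, read by CCD camera after a 15 min room-temperature incubation, served as the viability signal. Reporter Schwann cells (S16 Pmp22-F2sN) had been treated with pin-transferred compounds for 24 h at 37C.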
PMP22 txn: PMP22 gene transcription modulation. S16 Pmp22-F2sN Schwann cells (luciferase reporters placed in the Pmp22 gene), FLuc/NLuc coincidence luminescence, 24 h. Potency, µM (highest dose often 57.5 µM), for inactives: at the highest dose activity change, negative = inhibition, usual class: inhibitors. 43,000 tested, 2% active; active means clear falling dose curves in both reporters; inconclusive means both reporters move, but less clearly or upward; inactive means either reporter flat; the % is the NLuc reporter signal; further: on the % scale 0 is the no-effect control and ±100 the full control effect
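Luminescent read-out of sequential FLuc and NLuc signals from a reporter embedded in the Pmp22 3' UTR of S16 Schwann cells, taken after 24 h compound exposure at 37C; compounds reducing both signals score as inhibitors of expression.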
Starred values were filed as active, the others as inactive; ? = inconclusive; · = not tested or not shown; [ ] = another dose, or the depositor's remark. Unless noted, the call rests on the fitted dose curve; in most records, active means well fitted curve in the direction sought with a large enough effect; inconclusive means small, poorly fitted or top-dose-only effect, or another doubt; inactive means no such curve, though single readings can be large; an effect the other way counts as inactive or inconclusive. Potency means the concentration at half of the fitted maximal effect.

SMILES | FH mod | pS6 MEF inh | HTT-AS act | HTT prom inh | S16 viability | PMP22 txn
CNCc1ccc(-c2cc(-c3nc(-c4ccc(S(=O)(=O)C(C)C)cc4)cnc3N)on2)cc1 | 3% | · | · | · | · | ·
O=C(Nc1cccc(F)c1)C1CCN(S(=O)(=O)c2ccc3[nH]c4c(c3c2)CCCCC4)CC1 | -23% | -4% | -42% | 25µM* | ? | ?
COc1ccc(-c2nnc(SCc3cc(=O)c4cc(C)cc(C)c4[nH]3)n2C)cc1 | -17% | ? | -53% | ? | ? | 14µM*
COc1cc2ccccc2cc1C(=O)Nc1cc(-c2nc3ccccc3o2)ccc1C | -14% | -2% | 14% | 17% | 12% | -4%
CC(O)/C=C/C1(O)C(C)C(O)C(O[C@@H]2O[C@H](CO)[C@@H](O)[C@H](O)[C@H]2O)CC1(C)C (some centres undefined) | 1%[53.3 µM] | · | · | · | · | ·
COc1ccc(C2C=C(c3ccc(Cl)cc3)Nc3nc(-c4ccc(Cl)cc4)nn32)cc1 (centres undefined) | -5% | -10% | -92% | 25µM* | ? | ?
O=C(OCC1=CC(Cl)C(O)C(OC(=O)c2ccccc2)C1O)c1ccccc1 (centres undefined) | 3%[20.6 µM] | · | · | · | · | ·
CC[C@@H](C)[C@H](N)C(=O)N1Cc2ccccc2C1 | 0% | · | · | · | · | ·
CC(C)=CCC/C(C)=C/CCC1(C)Oc2c(c(O)cc3c2CN(C(CCC(=O)O)C(=O)O)C3=O)CC1O (centres undefined) | 3%[53.3 µM] | · | · | · | · | ·
Fc1ccc2c(CCNCc3cccc(OCC(F)(F)C(F)F)c3)c[nH]c2c1 | -1% | · | · | · | · | ·
COc1cc(C(=O)N(CCCN(C)C)c2nc3c(OC)cccc3s2)cc(OC)c1OC | -27% | 18µM* | 0% | 2% | -1% | ?
COc1ccc(-c2nc3ccccc3o2)cc1NC(=O)CSc1ccc(Cl)cc1 | 2% | 7% | ? | 13% | 0% | ?
O=C(CSc1nc2c(c(=O)[nH]1)CN(Cc1ccc(F)cc1)CC2)Nc1cccc(C(F)(F)F)c1 | -26% | -1% | -39% | ? | 14µM* | ?
COc1ccc(C(=O)NCCc2csc(-c3ccc(Cl)cc3)n2)c(OC)c1 | 35µM* | 0% | -23% | ? | 4% | ?
Fc1cccc(Cl)c1CNc1n[nH]c(-c2ccco2)n1 | 1% | 0% | 5µM* | 47% | -5% | 14%
COC(=O)c1ccc2c(c1)[nH]c1ncnc(NCCCN3CCCCC3)c12 | -5% | · | · | · | · | ·
CCOC(=O)C(CCc1ccccc1)NC(C)C(=O)N1C(=O)N(C)CC1C(=O)O (centres undefined) | -1% | · | · | · | · | ·
CCC(Cc1ccccc1)NC(=O)c1ccc2nc(N3CCC(C)CC3)sc2c1 (centres undefined) | -8% | 1% | -71% | 1.3µM* | 11% | 6%
COc1ccccc1NC(=O)C1CCC(CNS(=O)(=O)c2ccc3c(c2)CC(C)N3C(C)=O)CC1 (centres undefined) | ? | ? | -49% | ? | ? | 19µM*
COCCNC(=O)C1CCN(c2nc3ccccc3nc2C(F)(F)F)CC1 | 3% | 7% | 3% | -2% | 9% | 46%
CCC1=C(C)C(=O)C(C)CC12C(=O)CCC2C(=O)O (centres undefined) | -14% | · | · | · | · | ·
CCC(=O)OC1=CN(Cc2ccccc2)S(=O)(=O)c2ccccc21 | 16% | -2% | -7% | -10% | 3% | ?
O=C(NCCc1ccccc1)c1ccc(Nc2nc3ccccc3n3nnnc23)cc1 | 0% | -2% | -2% | -11% | 28µM* | ?
CCC(C)S(=O)(=O)c1oc(-c2ccc(F)cc2)nc1S(=O)(=O)c1ccc(F)cc1 (centres undefined) | -4% | 0.83µM* | -94% | ? | 6.3µM* | 2.5µM*
COc1ccc(-c2nc3cc(NC(=O)Cc4ccc(Cl)cc4)ccc3o2)cc1OC | -19% | 4.1µM* | -36% | ? | 7% | ?
SMILES | FH mod | pS6 MEF inh | HTT-AS act | HTT prom inh | S16 viability | PMP22 txn
O=C(Nc1ccc2oc(-c3ccc4ccccc4c3)nc2c1)c1cc(Br)ccc1Cl | -9% | 16µM* | ? | 16% | -4% | ?
Cc1ccccc1-c1noc(-c2nnn(-c3ccccc3C)c2N)n1 | -3% | -7% | 0.71µM* | 78% | -2% | 6%
COc1c2c(c(C)c3c1C(=O)OC3)O[C@@]1(C)CCC3(C(C)(C)O)OC(=O)CC[C@]3(C)[C@H]1C2 (some centres undefined) | 0%[53.3 µM] | · | · | · | · | ·
COc1ccc(Cl)cc1NC(=O)c1c(NCc2cccs2)sc2c1CCC(C)C2 (centres undefined) | -7% | ? | -21% | -22% | 2% | ?
N#Cc1cc(-c2ccnc(Nc3ccc(N4CCOCC4)cc3)n2)ccc1OC1CCOCC1 | -14% | · | · | · | · | ·
Cn1c(=O)oc2cc(S(=O)(=O)N3CCC(C(=O)N4CCN(c5cccc(Cl)c5)CC4)CC3)ccc21 | -6% | -17% | -43% | ? | ? | ?
CC1CCCN(CCCNC(=O)c2ccc3c(c2)N(Cc2ccc(Cl)cc2)C(=O)c2ccccc2S3(=O)=O)C1 (centres undefined) | -6% | 13µM* | -27% | -25% | ? | ?
Cc1cc(NC(=O)c2ccco2)cc(-c2nc3cc(Cl)ccc3o2)c1O | 0% | 12µM* | -17% | -20% | -19% | ?
COc1ccc2sc(N(Cc3cccnc3)C(=O)c3ccc4c(c3)OCCO4)nc2c1 | -28% | -20% | -20% | 11µM* | ? | ?
CC(=O)SCC(=O)c1ccc(NS(=O)(=O)c2ccc(OCCCN(C)C)cc2)nc1 | 1% | · | · | · | · | ·
O=C(Nc1ccc(Br)cc1)c1ccc(Br)c(S(=O)(=O)N2CCCCC2)c1 | -15% | -5% | -26% | 13µM* | -25% | ?
CN(C(=O)Nc1cn(C)c(=O)c2ccccc12)c1ccccc1 | 35µM*[activator] | -23% | -23% | -16% | 7% | 15%
COc1cc(CNc2ccc3[nH]c(=O)[nH]c3c2)cc(Br)c1OCc1ccc(F)cc1 | ? | -21% | -35% | ? | ? | 1.9µM*

Screens (PubChem)
